# Assay results from patent publication US20050118148, “Compositions and methods related to mammalian Maf-A” (published 2005).
# Biological target: RIPE3b1 activator (MafA, endogenous) (Mus musculus, UniProt Q8CF90 SEQ:1-359)
# Test: competition; B4/5 roughly 20-fold more effective competitor than B4
# Conditions: protein: extract; tags: beta cell line nuclear extract (betaTC-3, Min6); label: 32P; dsDNA, one strand shown
# Method: To define the factors associated with B4 and B5 mediated regulation, gel shift experiments were performed with probes spanning B4, B5, and B4+B5 (B4/5) and βTC-3 or MIN6 cell nuclear extracts (FIG. 12). Two common protein-DNA complexes were detected with the B4 and B4+B5 probes (labeled as A and B in FIG. 12B), whereas no binding was found with B5 (data not shown). The binding affinity of B4 and B4/5 for these complexes was determined with the wild type and B4+B5 double mutant site (B4+B5MT) competitors.
# RIPE3b1 activator (MafA, endogenous), sequence (Q8CF90 whole entry): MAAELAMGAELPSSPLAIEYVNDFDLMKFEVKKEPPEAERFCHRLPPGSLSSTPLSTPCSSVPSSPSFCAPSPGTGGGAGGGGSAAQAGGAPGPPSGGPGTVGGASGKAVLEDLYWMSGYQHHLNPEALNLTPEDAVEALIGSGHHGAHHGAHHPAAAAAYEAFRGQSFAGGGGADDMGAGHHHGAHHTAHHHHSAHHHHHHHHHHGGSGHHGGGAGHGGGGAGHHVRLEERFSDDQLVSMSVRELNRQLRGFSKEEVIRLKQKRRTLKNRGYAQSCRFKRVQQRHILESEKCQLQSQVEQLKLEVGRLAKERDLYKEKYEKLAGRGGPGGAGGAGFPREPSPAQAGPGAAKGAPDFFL
row,Sequence,binding signal
1,AGCTTTCTTTTTGCAAAGCACAGCAT,~20 fold
